TSG101-PTAP inh = blocks PTAP/TSG101 interaction to inhibit HIV-1 budding. Fluorescence polarization, FITC-PTAP peptide / Tsg101 binding. Potency, µM (titrated, usually from 115 µM), inactives show at the top dose activity change, negative = inhibition, actives largely listed as inhibitors. 340,000 tested, under 10 active; active = well fitted inhibition curve with a large enough effect in the main read-out, with a control signal flat, not every such curve was filed as active; inconclusive = small, poorly fitted or top-dose-only effect, or effect the other way, or a change in a side signal; inactive = no such curve, though single readings can be large or run the other way; also: % of control where 0% means no effect
Target sequence (Q99816 whole entry, looked up): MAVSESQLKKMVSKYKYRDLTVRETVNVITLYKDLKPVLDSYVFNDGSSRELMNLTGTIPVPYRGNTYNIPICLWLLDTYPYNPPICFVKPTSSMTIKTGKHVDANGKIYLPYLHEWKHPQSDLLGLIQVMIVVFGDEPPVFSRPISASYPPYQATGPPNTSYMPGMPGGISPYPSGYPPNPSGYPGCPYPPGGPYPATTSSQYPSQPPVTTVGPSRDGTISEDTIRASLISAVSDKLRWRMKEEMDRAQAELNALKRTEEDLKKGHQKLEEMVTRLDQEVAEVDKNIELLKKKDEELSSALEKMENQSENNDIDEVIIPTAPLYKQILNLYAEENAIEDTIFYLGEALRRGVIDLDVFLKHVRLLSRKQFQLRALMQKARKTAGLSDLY
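Tsg101 binding domain (10 uM final) was mixed with compound and a FITC-labeled PTAP peptide (50 nM final) in HEPES pH 7.5 buffer with NaCl, Tween 20, EDTA and TCEP; fluorescence polarization was read after 20 min at r.t.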
RGS4 inhibitor = blocks human RGS4-accelerated GTP hydrolysis; P49798; Transcreener GDP fluorescence polarization, RGS4-accelerated GTP hydrolysis; Potency, µM (series often up to 114 µM), for the others: at the top dose activity change, negative = inhibition, usual class: inhibitors; 390,000 tested, 0.039% active; also: % is scaled to controls: 0 for no effect and ±100 for the full control effect; nearly all actives have a fitted effect of over 75% in size
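MLSMR compounds (23 nl, pin-transferred) preincubated 10 min at room temperature with a 500nM (2x) first reagent, then RGS4 at 900nM (2x) plus Transcreener GDP mix added; fluorescence polarization (620/688 nm) read before and after 90 min at 30 °C.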
SW480 rerep = DNA re-replication induction in SW480 cells | SW480 DNA re-replication, Hoechst DNA content imaging, 48 h | Potency, µM (titrated, usually from 46.1 µM), without a hit: at the highest dose re-replication activation, usual class: activators | 340,000 tested, 1.8% active | AID 624297; also: % of control where 0% means no effect; nearly all actives have a fitted effect of over 55% in size
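DNA re-replication was detected as more nuclei of elevated Hoechst intensity after 48 hr exposure to compound (23 nL pinned per well of 250 cells).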
KB-V1 cytotox = KB-V1 MDR subline cytotoxicity; 400,000 tested, 3.4% active; KB-V1 MDR cells viability, CellTiter-Glo, 72 h; Potency, µM (doses to about 46.1 µM), most hits filed as cytotoxic; also: % is scaled to controls: 0 for no effect and ±100 for the full control effect; nearly all actives have a fitted effect of over 60% in size
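qHTS viability screen in drug-selected KB-V1 MDR cells: 72 h compound treatment at 37 degrees C, ATP luminescence end point.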
KB-3-1 cytotox = kills parental KB-3-1 adenocarcinoma cells; KB-3-1 viability, CellTiter-Glo ATP luminescence, 72 h; 400,000 tested, 1.4% active; Potency, µM (series often up to 46.1 µM), most hits filed as cytotoxic; AID 1347075; also: % is scaled to controls: 0 for no effect and ±100 for the full control effect; nearly all actives have a fitted effect of over 60% in size
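Screening of KB-3-1 cells (DMEM, 10% FBS, phenol-red free) ran from lowest to highest compound concentration; after 72 h at 37 °C viability was read luminescently and curves fitted.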
MCF10A rerep = induces DNA re-replication in MCF 10a normal breast cells; MCF 10A DNA re-replication, Hoechst nuclear intensity, 48 h; Potency, µM (series often up to 46.1 µM), without a hit: at the highest dose activity, positive = re-replication, usual class: activators; 350,000 tested, 2.9% active; also: % of control where 0% means no effect; nearly all actives have a fitted effect of over 50% in size
Starred values were filed as active, the others as inactive; i = inactive; ? = inconclusive; / = no result given; ! = not confirmed by another sample; [ ] = another dose, or the depositor's remark. The list is not random: actives were taken first. Their share in the collection is about 6.6%. Unless noted, calls follow the shape of the dose curve; as a rule, active = well fitted curve in the direction sought with a large enough effect; inconclusive = small, poorly fitted or top-dose-only effect, or another doubt; inactive = no such curve, though single readings can be large; an effect the other way counts as inactive or inconclusive. Potency is read from the fitted curve at half-maximal effect.

SMILES	TSG101-PTAP inh	RGS4 inhibitor	SW480 rerep	KB-V1 cytotox	KB-3-1 cytotox	MCF10A rerep
COc1ccc(NS(=O)(=O)c2ccc3c(c2)n(C)c(=O)n3C)cc1	-14.4%	-17.1%	2.5%	i	i	5.8µM*
CC1CN(C(=O)N2CCC(C(=O)NCCCc3ccccc3)CC2)c2cc(Cl)ccc2O1 (centres undefined)	/	1.7%	/	i	i	/
Cc1ccccc1NC(=O)/C(C#N)=C/c1ccc(-c2ccc(Cl)c(C(=O)O)c2)o1	0.4%	-8.4%	4.4%	i	i	6.8%
COc1ccc(-c2cc(C(=O)NCc3cccnc3)no2)cc1OC	/	24.5%	-14.5%	20.6µM*	i	-4.0%
CC(=O)c1sc(NC(=O)c2ccccc2)nc1-c1ccccc1	-4.0%	-3.0%	-56.4%	i	i	0.651µM*
COc1ccc(CNC(=O)Cn2ncc3c4ccccc4n(Cc4cccc(Cl)c4)c3c2=O)cc1	/	25.3%	/	i	i	/
CCOc1ccc2nc(NC(=O)c3ccco3)sc2c1	1.6%	1.6%	6.8%	?	i	-10.5%
O=C(CN1C(=O)/C(=C\c2cccc(Br)c2)Oc2ccccc21)NCCCN1CCOCC1	-5.8%	-56.5%[56.9 µM]	14.6µM*	?	i	2.91µM*
CCCOc1ccc(C2C(=O)N(C3CCCCCC3)CC(=O)N2Cc2ccc(OC)cc2)cc1OC (centres undefined)	/	3.9%	/	/	/	/
COC(=O)c1sccc1N/N=C/c1ccc(OC)c(OC)c1OC	-4.4%	3.3%	10.9%	?	i	23.1µM*
COc1ccc(CNC(=O)c2ccc3c(c2)N(Cc2cc(C)ccc2C)C(=O)CS3)cc1	/	-3.5%	/	i	i	/
Cc1cc(OC(C)C(=O)N(Cc2ccco2)Cc2ccco2)cc(C)c1Cl (centres undefined)	/	-14.7%	/	/	/	/
COc1c(Br)cc(Br)cc1/C=N/NC(=O)c1cccnc1	-9.1%	13.0%	4.4%	i	16.4µM*	?
CCC(=O)NC(c1ccc(OC)c(OC)c1)c1cc(Cl)c2cccnc2c1O (centres undefined)	-2.4%	-2.0%	?	?	3.26µM*!	?
O=C(Nc1ccc(F)cc1F)c1ccc(-n2cnc3cccnc32)cc1	/	9.3%	/	?	?	/
O=S(=O)(c1ccc2[nH]c3c(c2c1)CCCCC3)N1CCN(c2cccc(Cl)c2)CC1	/	2.1%	/	i	i	/
O=[N+]([O-])c1ccc(N(CC2CO2)S(=O)(=O)c2ccccc2)cc1 (centres undefined)	-4.0%	25.8%	-6.2%	i	i	9.7%
O=C(c1cc([N+](=O)[O-])ccc1N1CCOCC1)N1CCOCC1	-3.7%	-7.3%[11.4 µM]	-9.7%	i	i	-0.6%
COC(=O)C1=CN(Cc2cccs2)C=C(C(=O)OC)C1c1cccc(Cl)c1	-1.7%	1.6%	?	?	i	7.31µM*
CCOCCCNC(=O)c1c(NC(=O)c2cc(=O)c3ccccc3o2)sc2c1CCC2	/	27.3%	/	i	i	/
O=C(NC(NC1CCS(=O)(=O)C1)C(Cl)(Cl)Cl)c1ccc(Br)cc1 (centres undefined)	-10.4%	6.8%	-18.1%	i	i	0.9%
COC(=O)c1ccc(-c2nc3ccccc3[nH]2)cc1	-13.1%	11.6%	/	18.4µM*	?	-2.6%
COCCCn1c(=NC(=O)c2ccccc2)c(C#N)cc2c(=O)n3cccc(C)c3nc21	-5.2%	-21.4%	11.6%	i	i	6.51µM*
O=C1c2cccnc2C(=O)N1c1nc(-c2ccccc2)cs1	/	/	/	i	i	/
COc1ccc(CCn2c(C)cc(C(=O)CCl)c2C)cc1OC	-11.3%	15.3%	5.8µM*	?	?	6.51µM*
Cc1ccc(-c2csc(=Nc3cccnc3)n2CCCN2CCCC2=O)cc1C	-2.2%	-3.8%	9.5%	?	?	24.6%
OCCN=c1cc(-c2ccccc2)oc2ccc(Cl)cc12	0.9%	6.1%	?	16.4µM*	?	?

Screening data as filed in PubChem BioAssay.
